Assay results from article PMC7862700, “An all-to-all approach to the identification of sequence-specific readers for epigenetic DNA modifications on cytosine”.

Legend:
Experiment in all cases: DAPPL (digital affinity profiling via proximity ligation, sequencing); 10 mM Tris-HCl pH 7.5, 50 mM NaCl, 1 mM DTT, 4% glycerol, room temperature, 30 min; GST-TFs on glutathione beads, 16-mer random dsDNA library, 0.1% formaldehyde crosslink after washing; high values mean tight binding
Details in all cases: protein: recombinant; tags: N-terminal GST; dsDNA, one strand shown
ERF = biological target: T1, ERF (Homo sapiens, UniProt P50548 1-548)
T1 sequence: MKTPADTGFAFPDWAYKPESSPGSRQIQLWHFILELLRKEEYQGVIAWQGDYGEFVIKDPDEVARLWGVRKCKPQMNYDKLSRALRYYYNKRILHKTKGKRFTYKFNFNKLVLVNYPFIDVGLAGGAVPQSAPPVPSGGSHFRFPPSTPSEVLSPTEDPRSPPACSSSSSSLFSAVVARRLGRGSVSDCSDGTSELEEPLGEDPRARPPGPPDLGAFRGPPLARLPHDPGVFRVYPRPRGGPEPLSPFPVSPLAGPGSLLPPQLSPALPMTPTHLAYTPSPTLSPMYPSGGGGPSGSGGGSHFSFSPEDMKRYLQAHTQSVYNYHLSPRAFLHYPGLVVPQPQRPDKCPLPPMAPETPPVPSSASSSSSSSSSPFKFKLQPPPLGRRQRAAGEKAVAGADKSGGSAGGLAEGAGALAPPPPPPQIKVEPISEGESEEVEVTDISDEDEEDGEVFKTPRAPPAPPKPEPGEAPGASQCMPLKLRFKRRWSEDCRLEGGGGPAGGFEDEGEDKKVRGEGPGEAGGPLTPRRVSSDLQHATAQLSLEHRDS
Summary of the method: (§1)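 Beads coated with glutathione captured GST-fused human transcription factors that had been expressed in yeast, and the factors were then given DNA barcodes and pooled with a tag-only sample. The pools were incubated with 200 nmole of a random double-stranded 16-mer DNA library in Tris/NaCl/DTT/glycerol buffer for 30 min at room temperature, washed, crosslinked with 0.1% formaldehyde and proximity-ligated with BsaI/T4 ligase at 37 °C for 1 h. PCR amplification and Illumina NextSeq500 sequencing came last. Binding signal is each hexamer's read frequency for a factor divided by its frequency for the tag-only sample.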

ETV3L = biological target: T2, ETV3L (Homo sapiens, UniProt Q6ZN32 1-361)
T2 sequence: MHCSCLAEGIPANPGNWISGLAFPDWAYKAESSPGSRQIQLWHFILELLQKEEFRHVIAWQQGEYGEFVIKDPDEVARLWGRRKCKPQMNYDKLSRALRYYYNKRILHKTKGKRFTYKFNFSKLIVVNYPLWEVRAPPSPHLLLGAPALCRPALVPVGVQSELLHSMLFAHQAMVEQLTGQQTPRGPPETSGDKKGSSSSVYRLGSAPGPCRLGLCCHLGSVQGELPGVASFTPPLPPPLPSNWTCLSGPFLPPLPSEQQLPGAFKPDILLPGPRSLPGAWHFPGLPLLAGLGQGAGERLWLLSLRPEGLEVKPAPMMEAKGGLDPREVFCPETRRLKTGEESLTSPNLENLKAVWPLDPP
Summary of the method: as §1

ETS2 = biological target: T3, ETS2 (Homo sapiens, UniProt P15036 1-469)
T3 sequence: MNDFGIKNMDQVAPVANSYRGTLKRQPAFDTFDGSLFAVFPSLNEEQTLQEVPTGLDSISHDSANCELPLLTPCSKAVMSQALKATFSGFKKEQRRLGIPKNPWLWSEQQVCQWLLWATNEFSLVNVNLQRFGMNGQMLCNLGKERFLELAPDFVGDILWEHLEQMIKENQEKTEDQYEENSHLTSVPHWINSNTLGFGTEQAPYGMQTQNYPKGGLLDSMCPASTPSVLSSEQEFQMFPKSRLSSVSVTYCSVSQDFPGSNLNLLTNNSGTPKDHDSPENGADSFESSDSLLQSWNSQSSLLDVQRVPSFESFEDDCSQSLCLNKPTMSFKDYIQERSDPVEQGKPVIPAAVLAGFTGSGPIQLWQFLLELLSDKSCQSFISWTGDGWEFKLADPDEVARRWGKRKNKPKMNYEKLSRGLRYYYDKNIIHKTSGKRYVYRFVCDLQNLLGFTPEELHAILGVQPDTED
Summary of the method: as §1

SPDEF = biological target: T4, SPDEF (Homo sapiens, UniProt O95238 1-335)
T4 sequence: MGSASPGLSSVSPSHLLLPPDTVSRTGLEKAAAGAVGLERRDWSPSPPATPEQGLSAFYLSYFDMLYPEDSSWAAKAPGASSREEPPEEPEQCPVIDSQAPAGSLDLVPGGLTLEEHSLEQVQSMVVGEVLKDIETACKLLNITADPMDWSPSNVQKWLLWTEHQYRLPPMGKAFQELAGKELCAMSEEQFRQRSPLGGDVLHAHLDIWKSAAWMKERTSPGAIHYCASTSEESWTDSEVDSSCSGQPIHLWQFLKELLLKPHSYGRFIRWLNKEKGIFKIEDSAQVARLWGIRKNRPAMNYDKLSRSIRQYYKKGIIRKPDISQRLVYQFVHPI
Summary of the method: as §1

ETV7 = biological target: T5, ETV7 (Homo sapiens, UniProt Q9Y603 1-341)
T5 sequence: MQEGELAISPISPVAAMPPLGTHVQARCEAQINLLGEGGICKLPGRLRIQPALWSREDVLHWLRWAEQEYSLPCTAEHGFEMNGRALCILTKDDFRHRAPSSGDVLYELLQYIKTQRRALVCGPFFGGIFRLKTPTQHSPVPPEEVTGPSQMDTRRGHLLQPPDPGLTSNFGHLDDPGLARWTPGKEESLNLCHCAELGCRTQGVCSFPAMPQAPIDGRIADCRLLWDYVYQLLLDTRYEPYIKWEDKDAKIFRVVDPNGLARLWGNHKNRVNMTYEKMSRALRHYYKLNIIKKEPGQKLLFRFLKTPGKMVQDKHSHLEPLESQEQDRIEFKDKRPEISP
Summary of the method: as §1

ELF5 = biological target: T6, ELF5 (Homo sapiens, UniProt Q9UKW6-2 1-255)
T6 sequence: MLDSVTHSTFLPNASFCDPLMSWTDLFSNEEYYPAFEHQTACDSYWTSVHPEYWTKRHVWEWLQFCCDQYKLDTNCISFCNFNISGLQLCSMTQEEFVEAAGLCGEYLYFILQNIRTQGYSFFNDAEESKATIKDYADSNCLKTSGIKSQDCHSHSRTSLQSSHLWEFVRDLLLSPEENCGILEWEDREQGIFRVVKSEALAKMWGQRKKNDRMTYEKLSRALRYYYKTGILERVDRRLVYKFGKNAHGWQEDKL
Summary of the method: as §1

ETV3 = biological target: T7, ETV3 (Homo sapiens, UniProt P41162-2 1-143)
T7 sequence: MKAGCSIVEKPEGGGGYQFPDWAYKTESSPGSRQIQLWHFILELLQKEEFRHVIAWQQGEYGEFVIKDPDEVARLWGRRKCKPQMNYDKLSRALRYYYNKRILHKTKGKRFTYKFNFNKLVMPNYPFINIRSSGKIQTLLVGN
Summary of the method: as §1

ETV6 = ETV6 (Homo sapiens, UniProt P41212 1-452)
Summary of the method: as §1

ETV6, sequence (P41212 whole entry): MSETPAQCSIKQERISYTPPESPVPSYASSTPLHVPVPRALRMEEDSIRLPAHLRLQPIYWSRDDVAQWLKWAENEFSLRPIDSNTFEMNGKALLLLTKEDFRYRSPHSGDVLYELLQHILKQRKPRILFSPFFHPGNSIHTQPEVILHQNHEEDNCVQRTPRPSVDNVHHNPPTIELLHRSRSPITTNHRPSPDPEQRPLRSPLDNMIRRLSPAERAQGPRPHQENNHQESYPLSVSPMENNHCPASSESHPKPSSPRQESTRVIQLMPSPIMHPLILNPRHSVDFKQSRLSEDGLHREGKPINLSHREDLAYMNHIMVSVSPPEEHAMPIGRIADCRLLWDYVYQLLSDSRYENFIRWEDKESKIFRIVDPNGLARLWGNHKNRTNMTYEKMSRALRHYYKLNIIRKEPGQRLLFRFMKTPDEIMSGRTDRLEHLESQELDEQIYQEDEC

Sequence	binding signal (ERF)	binding signal (ETV3L)	binding signal (ETS2)	binding signal (SPDEF)	binding signal (ETV7)	binding signal (ELF5)	binding signal (ETV3)	binding signal (ETV6)
CGTTAC	1.16 fold enrichment (6-mer frequency, TF over GST control)	1.18 fold enrichment (6-mer frequency, TF over GST control)	1.23 fold enrichment (6-mer frequency, TF over GST control)	1.1 fold enrichment (6-mer frequency, TF over GST control)	1.11 fold enrichment (6-mer frequency, TF over GST control)	1.15 fold enrichment (6-mer frequency, TF over GST control)	1.14 fold enrichment (6-mer frequency, TF over GST control)	1.12 fold enrichment (6-mer frequency, TF over GST control)
TGCCTA	1.09 fold enrichment (6-mer frequency, TF over GST control)	1.16 fold enrichment (6-mer frequency, TF over GST control)	1.16 fold enrichment (6-mer frequency, TF over GST control)	1.03 fold enrichment (6-mer frequency, TF over GST control)	1.01 fold enrichment (6-mer frequency, TF over GST control)	1 fold enrichment (6-mer frequency, TF over GST control)	1.07 fold enrichment (6-mer frequency, TF over GST control)	1.07 fold enrichment (6-mer frequency, TF over GST control)
GTTCAA	1.14 fold enrichment (6-mer frequency, TF over GST control)	1.19 fold enrichment (6-mer frequency, TF over GST control)	1.14 fold enrichment (6-mer frequency, TF over GST control)	1.22 fold enrichment (6-mer frequency, TF over GST control)	1.03 fold enrichment (6-mer frequency, TF over GST control)	1.12 fold enrichment (6-mer frequency, TF over GST control)	1.15 fold enrichment (6-mer frequency, TF over GST control)	1.16 fold enrichment (6-mer frequency, TF over GST control)
CAGGAT	1.15 fold enrichment (6-mer frequency, TF over GST control)	1.3 fold enrichment (6-mer frequency, TF over GST control)	1.19 fold enrichment (6-mer frequency, TF over GST control)	2.03 fold enrichment (6-mer frequency, TF over GST control)	1.09 fold enrichment (6-mer frequency, TF over GST control)	1.28 fold enrichment (6-mer frequency, TF over GST control)	1.22 fold enrichment (6-mer frequency, TF over GST control)	1.19 fold enrichment (6-mer frequency, TF over GST control)
ATTAGC	1.09 fold enrichment (6-mer frequency, TF over GST control)	1.13 fold enrichment (6-mer frequency, TF over GST control)	1.13 fold enrichment (6-mer frequency, TF over GST control)	1.09 fold enrichment (6-mer frequency, TF over GST control)	1.17 fold enrichment (6-mer frequency, TF over GST control)	1.1 fold enrichment (6-mer frequency, TF over GST control)	1.16 fold enrichment (6-mer frequency, TF over GST control)	1.1 fold enrichment (6-mer frequency, TF over GST control)
AATTGG	1.26 fold enrichment (6-mer frequency, TF over GST control)	1.33 fold enrichment (6-mer frequency, TF over GST control)	1.33 fold enrichment (6-mer frequency, TF over GST control)	1.31 fold enrichment (6-mer frequency, TF over GST control)	1.42 fold enrichment (6-mer frequency, TF over GST control)	1.35 fold enrichment (6-mer frequency, TF over GST control)	1.28 fold enrichment (6-mer frequency, TF over GST control)	1.44 fold enrichment (6-mer frequency, TF over GST control)
TATGCA	1.25 fold enrichment (6-mer frequency, TF over GST control)	1.27 fold enrichment (6-mer frequency, TF over GST control)	1.29 fold enrichment (6-mer frequency, TF over GST control)	1.36 fold enrichment (6-mer frequency, TF over GST control)	1.18 fold enrichment (6-mer frequency, TF over GST control)	1.23 fold enrichment (6-mer frequency, TF over GST control)	1.33 fold enrichment (6-mer frequency, TF over GST control)	1.15 fold enrichment (6-mer frequency, TF over GST control)
CCTCTC	1.4 fold enrichment (6-mer frequency, TF over GST control)	1.41 fold enrichment (6-mer frequency, TF over GST control)	1.34 fold enrichment (6-mer frequency, TF over GST control)	1.39 fold enrichment (6-mer frequency, TF over GST control)	1.44 fold enrichment (6-mer frequency, TF over GST control)	1.41 fold enrichment (6-mer frequency, TF over GST control)	1.44 fold enrichment (6-mer frequency, TF over GST control)	1.5 fold enrichment (6-mer frequency, TF over GST control)
AGAAGC	1.11 fold enrichment (6-mer frequency, TF over GST control)	1.17 fold enrichment (6-mer frequency, TF over GST control)	1.09 fold enrichment (6-mer frequency, TF over GST control)	1.15 fold enrichment (6-mer frequency, TF over GST control)	1.23 fold enrichment (6-mer frequency, TF over GST control)	1.18 fold enrichment (6-mer frequency, TF over GST control)	1.23 fold enrichment (6-mer frequency, TF over GST control)	1.14 fold enrichment (6-mer frequency, TF over GST control)
GATGAA	1.17 fold enrichment (6-mer frequency, TF over GST control)	1.25 fold enrichment (6-mer frequency, TF over GST control)	1.19 fold enrichment (6-mer frequency, TF over GST control)	1.15 fold enrichment (6-mer frequency, TF over GST control)	1.24 fold enrichment (6-mer frequency, TF over GST control)	1.17 fold enrichment (6-mer frequency, TF over GST control)	1.11 fold enrichment (6-mer frequency, TF over GST control)	1.18 fold enrichment (6-mer frequency, TF over GST control)
ATCATG	1.19 fold enrichment (6-mer frequency, TF over GST control)	1.08 fold enrichment (6-mer frequency, TF over GST control)	1.14 fold enrichment (6-mer frequency, TF over GST control)	1.07 fold enrichment (6-mer frequency, TF over GST control)	1.13 fold enrichment (6-mer frequency, TF over GST control)	1.11 fold enrichment (6-mer frequency, TF over GST control)	1.19 fold enrichment (6-mer frequency, TF over GST control)	1.08 fold enrichment (6-mer frequency, TF over GST control)
ACACTG	1.17 fold enrichment (6-mer frequency, TF over GST control)	1.11 fold enrichment (6-mer frequency, TF over GST control)	1.06 fold enrichment (6-mer frequency, TF over GST control)	1.05 fold enrichment (6-mer frequency, TF over GST control)	1.03 fold enrichment (6-mer frequency, TF over GST control)	1.05 fold enrichment (6-mer frequency, TF over GST control)	1.01 fold enrichment (6-mer frequency, TF over GST control)	1.04 fold enrichment (6-mer frequency, TF over GST control)
GTATAA	1.13 fold enrichment (6-mer frequency, TF over GST control)	1.14 fold enrichment (6-mer frequency, TF over GST control)	1.08 fold enrichment (6-mer frequency, TF over GST control)	1.07 fold enrichment (6-mer frequency, TF over GST control)	1.11 fold enrichment (6-mer frequency, TF over GST control)	1.11 fold enrichment (6-mer frequency, TF over GST control)	1.08 fold enrichment (6-mer frequency, TF over GST control)	1.08 fold enrichment (6-mer frequency, TF over GST control)
AAGTGT	1.24 fold enrichment (6-mer frequency, TF over GST control)	1.2 fold enrichment (6-mer frequency, TF over GST control)	1.38 fold enrichment (6-mer frequency, TF over GST control)	1.32 fold enrichment (6-mer frequency, TF over GST control)	1.42 fold enrichment (6-mer frequency, TF over GST control)	1.43 fold enrichment (6-mer frequency, TF over GST control)	1.23 fold enrichment (6-mer frequency, TF over GST control)	1.35 fold enrichment (6-mer frequency, TF over GST control)
CCGTCC	1.51 fold enrichment (6-mer frequency, TF over GST control)	1.38 fold enrichment (6-mer frequency, TF over GST control)	1.38 fold enrichment (6-mer frequency, TF over GST control)	1.55 fold enrichment (6-mer frequency, TF over GST control)	1.27 fold enrichment (6-mer frequency, TF over GST control)	1.36 fold enrichment (6-mer frequency, TF over GST control)	1.51 fold enrichment (6-mer frequency, TF over GST control)	1.29 fold enrichment (6-mer frequency, TF over GST control)
